# Results as given in PubChem BioAssay AID1220 (Sanford-Burnham Center for Chemical Genomics, 2008).
# Values joined by “and” are separate entries in the source; they are usually repeats but may differ in a detail not shown here. Identical values can stand only once. In all, about 190,000 compounds went through this assay and about 1,300 (0.68%) were called active. No stated cut-off is given here; in the data, active means inhibition above about 50%; inactive means the rest. What follows is part of a selection rich in actives, with near analogues and random picks from the rest.
# Biological target: Mannose-6-phosphate isomerase (Homo sapiens) (UniProt P34949)
# Sequence (P34949 whole entry, looked up): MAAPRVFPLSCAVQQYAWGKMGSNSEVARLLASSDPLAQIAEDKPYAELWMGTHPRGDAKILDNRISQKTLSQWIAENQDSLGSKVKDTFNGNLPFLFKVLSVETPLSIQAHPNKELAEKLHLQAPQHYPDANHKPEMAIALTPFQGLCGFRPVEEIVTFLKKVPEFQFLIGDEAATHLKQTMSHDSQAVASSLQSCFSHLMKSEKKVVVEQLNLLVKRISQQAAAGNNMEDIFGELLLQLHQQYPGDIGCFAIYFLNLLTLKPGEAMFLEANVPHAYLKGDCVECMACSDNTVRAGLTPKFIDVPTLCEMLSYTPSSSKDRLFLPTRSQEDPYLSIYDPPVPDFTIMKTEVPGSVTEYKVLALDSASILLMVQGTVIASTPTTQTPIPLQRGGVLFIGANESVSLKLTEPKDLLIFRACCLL
# Test: human PMI inhibitors, high substrate, primary screen, biochemical, fluorescence intensity, high mannose 6-phosphate (AID 1220)
# Details: recombinant PMI enzyme, coupled fluorescence intensity; at 20 µM; active compounds read high
row,SMILES,inhibition
1,O=C(CCc1ccc(S(=O)(=O)N2CCOCC2)cc1)N/N=C/c1ccc(F)cc1F,10.5% (inactive)
2,COc1ccc(C2C(C#N)=C(N)N(c3ncn[nH]3)C3=C2C(=O)CCC3)cc1 (configuration not stated),43.2% (inactive)
3,Cn1c(Cn2c(=O)sc3ccccc32)nnc1SCC(=O)NCC1CCCO1 (configuration not stated),2.5% (inactive)
4,O=C(Nc1ccc(F)cc1F)Nc1ccc(F)cc1F,-3.6% (inactive)
5,CC(=O)NC(c1cccs1)c1cc([N+](=O)[O-])c2cccnc2c1O (configuration not stated),43.2% (inactive)
6,CCc1ccc(NC(=O)CO/N=C(\C)c2cc3ccccc3o2)cc1,45% (inactive)
7,Cc1ccc2c(c1)C(O)(CC(=O)c1ccc(C)s1)C(=O)N2 (configuration not stated),4.5% (inactive)
8,O=[N+]([O-])c1ccc(Cl)c(C2Nc3cccc4cccc(c34)N2)c1,60.2% (active)
9,COCCNC(=O)Cn1cc2c(n1)CCC(C)C2 (configuration not stated),4.1% (inactive)
10,Nc1ccc2c(c1)-c1ccccc1S(=O)(=O)N2,52.3% (active)
11,Cc1csc(=Nc2c(C)n(C)n(-c3ccccc3)c2=O)n1-c1ccccc1,5.3% (inactive)
12,O=C(/C=C/c1c[nH]c2ccccc12)c1cccc2ccccc12,42% (inactive)
13,COC(=O)CCC/C=C1/SCC(NC(=O)c2ccccc2)/C1=N/O (configuration not stated),-7.4% (inactive)
14,CCOC(=O)CN1C(=O)S/C(=C/c2ccc(N3CCCCC3)o2)C1=O,24.1% (inactive)
15,COc1ccc(N=Cc2c(O)[nH]c3ccccc23)cc1,1.9% (inactive)
16,CN1CCN(c2ccc(NC(=O)c3sc4ccccc4c3Cl)cc2)CC1,10.7% (inactive)
17,O=C(O)CNC(=O)CC1S/C(=N/N=C2/NC(=O)CS2)NC1=O (configuration not stated),29.5% (inactive)
18,COc1ccc(/C=N/NC(=O)c2ccncc2)cc1[N+](=O)[O-],-13.2% (inactive)
19,COc1ccc([N+](=O)[O-])cc1COc1cc(C)cc2oc(=O)cc(-c3ccccc3)c12,58% (active)
20,C=CCSC1=N/C(=C\c2cc(OCC)c(OC(C)=O)c([N+](=O)[O-])c2)C(=O)S1,38.8% (inactive)
21,CCN(CC)c1ccc2ccc(=O)oc2c1,3.8% (inactive)
22,C/C(=N\NC(=O)CN(c1ccccc1)S(=O)(=O)c1ccccc1[N+](=O)[O-])C(C)(C)C,8.8% (inactive)
23,CC(=O)Nc1ccc(S(=O)(=O)NNC(=O)COc2cccc3ccccc23)cc1,1.3% (inactive)
24,N#Cc1cccc(N=Cc2c(O)ccc3ccccc23)c1,64.6% (active)
25,O=C(CSc1nnc(-c2ccc(Cl)s2)o1)N1CCOCC1,30.1% (inactive)
26,COc1ccc(CNC(=O)CSc2nnc3c(Cl)cc(C(F)(F)F)cn23)cc1OC,12.9% (inactive)

row,SMILES,inhibition
1,Nc1ccccc1Nc1cc(-c2ccccc2)[nH]n1,28% (inactive)
2,Cc1cc(NC(=O)CSc2nc(-c3ccccc3)nc3c2c(=O)n(C)c(=O)n3C)no1,-6.7% (inactive)
3,CCOc1ccc2oc(C(=O)NC3CCN(Cc4ccccc4)CC3)c(C)c2c1,-4.4% (inactive)
4,COc1ccc(C(=O)/C=C/c2ccc(OC)c(O)c2)c(F)c1,62.5% (active)
5,CC(=C1C2C=CC1C1C(=O)NC(=O)C21)c1ccccc1 (configuration not stated),3.8% (inactive)
6,Oc1ccc2ccccc2c1C=Nc1ccc(N2CCOCC2)cc1,29% (inactive)
7,CCOC(=O)c1c(NC(=O)CN2CCCc3ccccc32)sc(C)c1CC,7.2% (inactive)
8,CS(=O)(=O)c1ccc(C(=O)N2CCc3ccccc3C2)cc1,-6.6% (inactive)
9,O=C(CCC(=O)N/N=C/c1cc(Cl)cc(Cl)c1O)NCc1ccccc1,17.9% (inactive)
10,CCN(CC)S(=O)(=O)c1cccc(C(=O)Nc2ccc(C#N)cc2)c1,16.5% (inactive)
11,COc1cc([C@@H]2C[C@H]3CN(c4ccccc4)C(=O)[C@]34CCCN24)cc(OC)c1OC,3.7% (inactive)
12,C=CCn1c(C(C)NC(=O)c2ccccc2C)n[nH]c1=S (configuration not stated),2.2% (inactive)
13,COc1ccc(OC)c(NC(=O)NC2(C(F)(F)F)Oc3ccccc3O2)c1,58% (active)
14,Cc1cc(Br)ccc1-n1[nH]c(C)c(C=Nc2cccc3nsnc23)c1=O,70.9% (active)
15,Nc1c(N2CCCC2)cc(Cl)c2nonc12,55.1% (active)
16,O=C1CCC(/C=C/c2ccccc2)=NN1Cc1ccc(F)cc1,-0.5% (inactive)
17,C/C(=C\C(=S)Nc1ccccc1)Nc1cccc2ccccc12,60.8% (active)
18,CCn1nnnc1-c1ccc(OC)c(S(=O)(=O)Nc2ccc(C)c(C)c2)c1,-3.8% (inactive)
19,CCCCN1C(=O)C(O)=C(C(C)=O)C1c1ccccc1 (configuration not stated),-7.7% (inactive)
20,O=C(NNC(=S)Nc1ccccc1)c1ccc2ncccc2c1,-9.6% (inactive)
21,CC(C)Cn1c(N)c(C(=O)NCCN2CCOCC2)c2nc3ccccc3nc21,20.7% (inactive)
22,CN1c2ccccc2N(C)C1(C)c1ccccc1,31.1% (inactive)
23,CCn1c(/C=N/c2nc3ccccc3n2C)nc2ccccc21,33.8% (inactive)
24,COc1cc(NC(=O)NS(=O)(=O)c2ccc(C)cc2)cc(OC)c1,41% (inactive)
25,COC(=O)C1C(c2ccc(N(C)C)cc2)C(C(=O)OC)S(=O)(=O)CS1(=O)=O (configuration not stated),15% (inactive)
26,Oc1ccc2ccccc2c1CN1CCCC1,67.8% (active)

row,SMILES,inhibition
1,CC(C)C(=O)Nc1cccc(-c2csc(-c3ccccc3)n2)c1,11.9% (inactive)
2,c1ccc2c(CCNc3ncnc4nc[nH]c34)cccc2c1,10% (inactive)
3,Cc1c(Cc2ccccc2)c(=O)oc2c(CN(C)C)c(O)c(Cl)cc12,7.5% (inactive)
4,Cc1cccc(C)c1OCC(=O)Nc1nnc(C2CCCO2)s1 (configuration not stated),53.1% (active)
5,CCCCN(C)C(=O)c1cc2cc3cc(OC)ccc3nc2o1,16.4% (inactive)
6,CN(C)c1ccc(/C=N/Nc2cc(N3CCOCC3)nc(N3CCOCC3)n2)cc1,60.4% (active)
7,Cc1ccsc1C=Nc1ccc(O)cc1,45.3% (inactive)
8,CC(=O)N1c2ccccc2NC2=C(C(=O)CCC2)C1c1ccc(F)cc1 (configuration not stated),13.6% (inactive)
9,Cc1c(OCC(F)(F)F)ccnc1CS(=O)c1nc2ccccc2[nH]1 (configuration not stated),4.7% (inactive) and 13.1% (inactive)
10,Cc1ccccc1NC(=S)Nc1ccc2cn[nH]c2c1,61.3% (active)
11,Nc1nc(SCC(=O)NCCOCCO)nc2sc3c(c12)CCCC3,2.8% (inactive)
12,CCOC(=O)C1=C(C)NC(C)=C(C(=O)OCC)C1C(=O)OCC(N)=O,-7.6% (inactive)
13,COc1ccc(C(NC(C)=O)c2c(O)ccc3ccccc23)cc1OC (configuration not stated),8.9% (inactive)
14,Cc1ccnc(NC(=O)C(C)n2cc([N+](=O)[O-])cn2)c1 (configuration not stated),-10.1% (inactive)
15,Cc1nc2c3cc(F)ccc3n(Cc3ccccc3)c2s1,32.5% (inactive)
16,CCCCCCNS(=O)(=O)c1ccc(OC)c(OC)c1,5.6% (inactive)
17,Cc1cccc(OCCOCCN2CCNCC2)c1C,-5% (inactive)
18,CCn1c(SCC(=O)NCc2ccccc2)nc2c(c1=O)SC(C)C2 (configuration not stated),2.5% (inactive)
19,O=C(NC1=C(Nc2ccc(Cl)cc2)C(=O)c2ccccc2C1=O)c1ccccc1,58% (active)
20,COc1ccc2c(c1)C1=NN(/C(C)=C\C(C)=O)C(c3ccccc3)C1CC2 (configuration not stated),47.7% (inactive)
21,Cc1cccc(C)c1NC(=O)CSc1nnc(-c2cccnc2)o1,5.5% (inactive)
22,CCC(CC)c1nnc(NC(=O)c2c(C)nn(Cc3ccccc3Cl)c2C)s1,3% (inactive)
23,CCOC(=O)c1ccccc1NC1OC(=O)c2ccccc21 (configuration not stated),6.8% (inactive)
24,O=[N+]([O-])c1ccccc1S(=O)(=O)N1CCN(Cc2ccsc2)CC1,7.8% (inactive)
25,COc1cc(CNc2ccc(N3CCN(C(C)=O)CC3)cc2)ccc1OCc1ccc(F)cc1,27% (inactive)
26,CCOc1cc(NC(=S)NCCCN2CCOCC2)c(OCC)cc1NC(=O)c1ccccc1C,47.3% (inactive)

row,SMILES,inhibition
1,CCCOc1ccc(N2C(=O)CC(N3CCC(O)(c4cccc(C(F)(F)F)c4)CC3)C2=O)cc1 (configuration not stated),7.5% (inactive)
2,Cc1noc(C)c1S(=O)(=O)N1CCCC(C(=O)Nc2ccc(Cl)cn2)C1 (configuration not stated),-3% (inactive)
3,Cc1ccc(-c2cc(C)nc3nc(N)nn23)cc1,4.6% (inactive)
4,CCN(CC(=O)Nc1ccc2c(c1)OCCO2)CC(=O)Nc1ccc2c(c1)OCO2,5.7% (inactive)
5,CCOc1ccccc1NS(=O)(=O)c1cn(C)nc1C,-10.4% (inactive)
6,N#CC1=C(N)OC2=C(C(=O)CCC2)C12CCN(C(=O)OCc1ccccc1)CC2,-6.7% (inactive)
7,O=C(O)C1C2CCC(O2)C1C(=O)Nc1ccc(O)cc1 (configuration not stated),54.4% (active)
8,Cc1cc(Cl)ccc1N=c1ssnc1Cl,13.6% (inactive)
9,COc1ccc(NC(=O)c2ccc3snnc3c2)cc1,-1.3% (inactive)
10,COc1cccc(C=Nc2ccc(C)c(F)c2)c1O,15.7% (inactive)
11,Cc1nc(N)sc1-c1csc(N(C)c2ccc(O)cc2)n1,56.3% (active)
12,CCN(CC)S(=O)(=O)c1cccc(C(=O)N/N=C/c2cccc(O)c2O)c1,53.1% (active)
13,Cc1ccc(C(=O)N2CCOCC2)cc1S(=O)(=O)Nc1cccc(C)c1C,-7% (inactive)
14,CCOC(=O)N1CCN(C(=O)Nc2ccc3nc(-c4ccccn4)c(-c4ccccn4)nc3c2)CC1,25.7% (inactive)
15,CCN(CC)S(=O)(=O)c1cccc(NC(=O)COC(=O)c2cc(=O)c3ccccc3o2)c1,9.7% (inactive)
16,Cc1cccc(C)c1N=Cc1c(C(F)(F)F)[nH][nH]c1=O,0.2% (inactive)
17,CCn1c(SCc2nc3sc(C(=O)O)c(C)c3c(=O)[nH]2)nnc1-c1ccc(Cl)cc1,-1% (inactive)
18,Cc1ccc(C2N(C)c3ccccc3-c3nc4ccccc4n32)o1 (configuration not stated),3.8% (inactive)
19,CCn1c(CSc2nc3ccccc3s2)nnc1SCC(N)=O,1.7% (inactive)
20,CC(=O)c1cccc(NC(=O)c2ccco2)c1,2.7% (inactive)
21,O=C(NCc1ccccc1)C1=C[C@@H](c2ccccc2)C[C@@H](OCc2ccc(CO)cc2)O1,61.7% (active)
22,Cc1ccc(S(=O)(=O)N2CCN(CC(=O)NC3CCCc4ccccc43)CC2)cc1C (configuration not stated),13.8% (inactive)
23,Cc1cc(-c2[nH]nc3c2C(c2ccc(Cl)cc2)C(C#N)=C(N)O3)c(C)s1 (configuration not stated),26.2% (inactive)
24,Cc1ccccc1-c1nsc(SCC(=O)Nc2ccc3c(c2)OCO3)n1,14.2% (inactive)
